Results filed as inconclusive are left out. Where a structure was tested more than once in an assay, its records may differ in their call. Calls of active or inactive are those of the source. Calls follow the shape of the dose curve; as a rule, active = well fitted cell-killing curve with a large enough effect in the repeat runs; inconclusive = weak or mixed curves, or effect the other way; inactive = no such curve, though single readings can be large or run the other way.
test: qHTS assay to identify small molecule agonists of the vitamin D receptor (VDR) signaling pathway - cell viability counter screen (AID 743224); conditions: VDR-bla HEK293T viability, CellTiter-Glo luminescence, 16 h; series mostly up to 62.6 µM; activity change, negative = cytotoxicity: at the top concentration; also: nearly all actives have a fitted effect of over 50% in size
Description: U.S. Tox21 Program National Center for Advancing Translational Sciences [NCATS] NIH Chemical Genomics Center [NCGC] U.S. Environmental Protection Agency [EPA] National Institutes of Environmental Health Sciences [NIEHS] National Toxicology Program [NTP] U.S. Food and Drug Administration [FDA] Tox21 Assay Overview: The vitamin D receptor (VDR), a member of nuclear hormone receptor superfamily, plays a critical role in calcium homeostasis and bone metabolism. It is also involved in cell differentiation and growth, and thrombogenicity. […] The cytotoxicity of the Tox21 compound library against the VDR-bla cell line was tested in parallel by measuring the cell viability using CellTiter-Glo assay (Promega, Madison, WI) in the same wells.
Tox21 Assay Protocol Summary: VDR-bla cells were dispensed at 2,000 cells/6 uL/well into black wall/clear-bottom 1536-well plates using a Multidrop Combi (Thermo Fisher Scientific, Waltham, MA) dispenser. After the assay plates were incubated at a 37C and 5% CO2 for 4 h, 23 nL of compounds dissolved in DMSO, positive controls or DMSO only was transferred to the assay plate by a Pintool station (Kalypsys, San Diego, CA). The plates were incubated at 37C and 5% CO2 for 16 h. After 1 uL of LiveBLAzerTM B/G FRET substrate was added using a Bioraptr Flying Reagent Dispenser (FRD) workstation (Beckman Coulter, Indianapolis, IN, USA), the plates were incubated at room temperature for 2 h, and fluorescence intensity was measured by an Envision plate reader (PerkinElmer, Shelton, CT). For cell viability readout that measures cytotoxicity, 3 ul/well of CellTiter-Glo reagent was added into the assay plates using a FRD. After 30 min incubation at room temperature, the luminescence intensity in the plates was measured using a ViewLux (PerkinElmer) plate reader.
% is scaled to controls: 0 for no effect and ±100 for the full control effect; potency is read from the fitted curve at half-maximal effect.

Compound | activity change, negative = cytotoxicity | Potency
CCN(CC)CCOC(=O)C(O)(c1ccccc1)c1ccccc1 | 0.139% (inactive) | 
CCCCS(=O)(=O)Cl | 5.87% (inactive) | 
CCC(C(N)=O)N1CCCC1=O (stereo not given) | 6.58% (inactive) | 
C=CC(=O)OCCN(C)C | 4.14% (inactive) | 
O=c1[nH]c2ccccc2n1C1CCNCC1 | 3.18% (inactive) | 
C#CC(C)(C)O | 16.3% [at 81.1 µM] (inactive) | 
C[C@@H](N)[C@@H](O)c1ccccc1 | 8.06% (inactive) | 
O=P(O)(O)c1ccccc1 | 0.148% (inactive) | 
COP(=O)(O)OC | -0.462% [at 81.1 µM] (inactive) | 
CC[C@H](N)c1ccccc1 | -7.17% (inactive) | 
ClCC1CO1 (stereo not given) | -2.49% (inactive) | 
CON(C)C(=O)Nc1ccc(Br)cc1 | -1.62% (inactive) | 
BrCc1ccc(Br)cc1 | -1.41% (inactive) | 
CCOC(=O)CC(SP(=S)(OC)OC)C(=O)OCC (stereo not given) |  | inactive
CN(C)C1CCCCC1 | 17.9% (inactive) | 
CC(C)[N+](C)(CCC(C(N)=O)(c1ccccc1)c1ccccc1)C(C)C | -0.932% (inactive) | 
C=CCc1cc(OC)c2c(c1)OCO2 | -3.24% [at 81.1 µM] (inactive) | 
O=C(O)c1c(Cl)ccc2cc(Cl)cnc12 | 3.79% (inactive) | 
CC(Cc1ccccc1)NCCn1cnc2c1c(=O)n(C)c(=O)n2C (stereo not given) | 5.61% [at 81.1 µM] (inactive) | 
C=CCN1CC[C@]23CCCC[C@H]2[C@H]1Cc1ccc(O)cc13 | -2.51% (inactive) | 

Compound | activity change, negative = cytotoxicity | Potency
CCOC(=O)Nc1cccc(OC(=O)Nc2ccccc2)c1 | -0.49% (inactive) | 
CNC(=O)O/N=C(/CSC)C(C)(C)C | 6.23% (inactive) | 
CCCN1CCC[C@@H]2Cc3nc(N)ncc3C[C@H]21 | -0.969% (inactive) | 
CCCCCCCC(=O)Cl | 1.57% [at 81.1 µM] (inactive) | 
CCN(CCO)CCn1c(Cc2ccccc2)nc2c1c(=O)n(C)c(=O)n2C | -4.55% (inactive) | 
C=CC1(C)OC(=O)N(c2cc(Cl)cc(Cl)c2)C1=O (stereo not given) | -0.0706% (inactive) | 
S=C=S | 13.2% (inactive) | 
CC[C@H](O)C(C[C@H](C)N(C)C)(c1ccccc1)c1ccccc1 | -12.1% [at 81.1 µM] (inactive) | 
NC1(c2ccccc2)CCCCC1 | 10.5% [at 81.1 µM] (inactive) | 
COc1cc(CC(C)N)cc(OC)c1OC (stereo not given) | -1.39% [at 81.1 µM] (inactive) | 
O=C(Cl)C(Cl)Cl | 18.2% (inactive) | 
C[C@H]1CCCC(=O)CCC/C=C/c2cc(O)cc(O)c2C(=O)O1 |  | 42.1 µM (active) and inactive
CC[C@@H](CO)NC(=O)[C@@H]1C=C2c3cccc4c3c(cn4C)C[C@H]2N(C)C1 | -5.18% (inactive) | 
CC(C)[C@]12CC(=O)[C@H](C)[C@H]1C2 | 19% (inactive) | 
CC(C)C(C)(N)C#N (stereo not given) | 0.0643% (inactive) | 
CCOC(=O)C(SP(=S)(OC)OC)c1ccccc1 (stereo not given) | -7.52% (inactive) | 
CON(C)C(=O)Nc1ccc(Br)c(Cl)c1 | -8.45% (inactive) | 
COc1ccccc1OC | -0.102% (inactive) | 
CCC(CC)(CNC(=O)CCCO)c1cccc(OC)c1 | 6.04% (inactive) | 
C=C1CC[C@@]2(O)[C@H]3Cc4ccc(O)c5c4[C@@]2(CCN3CC2CC2)[C@H]1O5 | 1.69% (inactive) | 

From PubChem BioAssay (Tox21)
